Reference: ChEMBL document CHEMBL3988442, “University of Dundee, Small-Polar-MMV Screening Library” (2021)

Assays:
[1] = biological target: T1, Aspartate--tRNA(Asp/Asn) ligase (Mycobacterium tuberculosis (strain ATCC 25618 / H37Rv)) (UniProt P9WFW3); test: Assay for Asp RNA synthetase-1 from Mycobacterium tuberculosis; type: functional; design: scale not given: direction of the effect not stated beside the values; conditions: 30 µM; further: in the data most compounds retested in dose-response had high values
T1 sequence (whole entry): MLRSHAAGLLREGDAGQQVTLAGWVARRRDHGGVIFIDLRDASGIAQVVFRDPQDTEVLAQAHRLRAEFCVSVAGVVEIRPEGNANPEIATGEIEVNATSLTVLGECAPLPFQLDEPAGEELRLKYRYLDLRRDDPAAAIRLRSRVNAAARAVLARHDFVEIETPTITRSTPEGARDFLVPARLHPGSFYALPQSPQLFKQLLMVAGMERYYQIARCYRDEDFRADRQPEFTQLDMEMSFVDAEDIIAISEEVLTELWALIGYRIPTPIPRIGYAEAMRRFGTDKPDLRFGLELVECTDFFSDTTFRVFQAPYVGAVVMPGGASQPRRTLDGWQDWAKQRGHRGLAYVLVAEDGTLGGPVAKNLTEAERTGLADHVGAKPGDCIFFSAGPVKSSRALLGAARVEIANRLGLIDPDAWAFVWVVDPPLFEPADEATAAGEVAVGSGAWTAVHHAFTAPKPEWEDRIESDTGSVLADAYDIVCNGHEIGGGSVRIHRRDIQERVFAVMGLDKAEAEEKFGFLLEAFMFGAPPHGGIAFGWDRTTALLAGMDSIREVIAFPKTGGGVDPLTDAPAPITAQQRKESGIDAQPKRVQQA

[2] = biological target: Shiga toxin 2 (Escherichia coli O157:H7) (UniProt P09385+P09386); test: E. coli 0.157:H7 Shiga Toxin SOP - stx2 screening assay; type: functional; design: scale not given: direction of the effect not stated beside the values; conditions: 30 µM

Compound	Percent Effect [1] [%]	Percent Effect [2] [%]
COc1ccc(NC(=O)N2CCN(c3ncccn3)CC2)cn1	-4.63	-16.1
COCCc1noc(CN2CCCC(Cn3nc(C)nc3C)C2)n1 (configuration not stated)	12.8	22.8
CCN(c1ccc(C(=O)NCCCN2CCOCC2)cc1)S(=O)(=O)CC	4.46	-48.2
CCOc1ncccc1NC(=O)c1cc2c(s1)CCC2	-3.51	1.91
COCCN1CCC(Cc2cncc(-c3ccc(C(=O)O)cc3)n2)C1 (configuration not stated)	4.51	8.34
CC(C)(C)C(=O)N1CCC2(COCc3cnc(N4CCOCC4)nc32)C1 (configuration not stated)	3.22	-15.4
Cc1cc(C)c2c(OCC(=O)NC(C)C)nn(C)c2n1	-1.15	-0.409
COCC1c2c(cnn2C)CCN1Cc1ccoc1 (configuration not stated)	2.94	-3.41
COc1ccc(CNC(=O)N2CCC(Cc3cnn(C)c3)C2)cc1C (configuration not stated)	-2.9	18
CN(C)[C@@H]1CCN(C(=O)NC2CCCC2)[C@H]1Cc1cnn(C)c1	-2.75	-11.7
O=C(NCc1ccoc1)Nc1ccc(CN2CCOC2=O)cc1	-3.73	-75.3
